Records with an inconclusive call do not appear. Active and inactive are the calls of the source. The calls were made as follows, unless noted: active = hit-call score of the fitted dose curve at least 0.9, where 1 is the maximum; inactive = score below 0.9.
Tests used:
[1] = BSK_LPS_PGE2: BioMAP Diversity Plus: LPS Assay for Prostaglandin E2 (PGE2) Biomarker Activity (AID 2283082); conditions: primary human HUVEC with PBMC; actives raise or lower the signal;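 as to AC50: secreted prostaglandin E2 measured by ELISA in LPS-stimulated co-culture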
How it was run: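 Endpoint derived from bidirectional curve fitting versus DMSO of ELISA-measured PGE2 in LPS-stimulated human primary vascular co-culture (HUVEC with PBMC) harvested at 24 h.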

[2] = read-out: Macrophage colony-stimulating factor (MCSF), CSF1 (gene 1435); test: BSK_LPS_MCSF: BioMAP Diversity Plus: LPS Assay for Macrophage colony-stimulating factor (MCSF) Biomarker Activity (AID 2283083); conditions: primary human HUVEC with PBMC; actives raise or lower the signal
How it was run: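 ELISA readout of M-CSF after 24 h compound exposure in a human endothelial/PBMC co-culture. Activity, in either direction, is fitted relative to DMSO vehicle.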

[3] = read-out: Tissue Factor, F3 (gene 2152); test: BSK_LPS_TissueFactor: BioMAP Diversity Plus: LPS Assay for Tissue Factor Biomarker Activity (AID 2283084); conditions: primary human HUVEC with PBMC; actives raise or lower the signal
How it was run: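 ELISA signal for cell-surface Tissue Factor (CD142) was read 24 h after compound dosing of an LPS-stimulated human endothelial–PBMC primary co-culture. Gain or loss of signal was scored relative to DMSO.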

[4] = read-out: Tumor necrosis factor (Homo sapiens) (UniProt P01375); test: BSK_LPS_TNFa: BioMAP Diversity Plus: LPS Assay for Tumour Necrosis Factor alpha (TNFa) Biomarker Activity (AID 2283085); conditions: primary human HUVEC with PBMC; actives raise or lower the signal
How it was run: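 Primary human vascular co-culture of HUVEC and PBMC; TNFa ELISA 24 h after treatment, analysed as increase or decrease relative to DMSO control.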

[5] = read-out: Vascular cell adhesion molecule 1 (VCAM1), VCAM1 (gene 7412); test: BSK_LPS_VCAM1: BioMAP Diversity Plus: LPS Assay for Vascular cell adhesion molecule 1 (VCAM1) Biomarker Activity (AID 2283086); conditions: primary human HUVEC with PBMC; actives raise or lower the signal
How it was run: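 Primary human vascular co-culture (umbilical vein endothelium plus PBMC) stimulated with LPS received chemical; 24 h later VCAM-1 was read by ELISA. Overt cytotoxicity was assessed by sulforhodamine B staining of parallel cultures at the same time point.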

CD38, CD38 (gene 952) = test: BSK_SAg_CD38: BioMAP Diversity Plus: SAg Assay for CD38 Biomarker Activity (AID 2283087); conditions: primary human HUVEC with PBMC; actives raise or lower the signal
How it was run: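 Fluorescence ELISA of cell-surface CD38 served as the read-out, with either increase or decrease fitted against DMSO controls. Cells were a human umbilical vein endothelium plus PBMC co-culture under SEB/TSST-1 stimulation, measured 24 h after dosing.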

CD40, CD40 (gene 958) = test: BSK_SAg_CD40: BioMAP Diversity Plus: SAg Assay for CD40 Biomarker Activity (AID 2283088); conditions: primary human HUVEC with PBMC; actives raise or lower the signal
How it was run: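 Compounds were dosed onto a human primary endothelial–PBMC co-culture, and after 24 h CD40 was quantified by ELISA using a fluorescence signal. Activity in either direction was fitted relative to DMSO.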

[6] = read-out: Monocyte Chemoattractant Protein-1 (MCP1), CCL2 (gene 6347); test: BSK_SAg_MCP1: BioMAP Diversity Plus: SAg Assay for Monocyte Chemoattractant Protein-1 (MCP1) Biomarker Activity (AID 2283090); conditions: primary human HUVEC with PBMC; actives raise or lower the signal
How it was run: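 MCP-1 levels in the endothelial–PBMC SAg co-culture were quantified by ELISA at 24 h post-dosing; both increases and decreases versus DMSO scored. Cytotoxicity monitored by SRB total protein in parallel cultures.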

[7] = read-out: E-selectin (Homo sapiens) (UniProt P16581); test: BSK_SAg_Eselectin: BioMAP Diversity Plus: SAg Assay for Eselectin Biomarker Activity (AID 2283091); conditions: primary human HUVEC with PBMC; actives raise or lower the signal
How it was run: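 Co-culture: HUVEC + PBMC. Dose compound; 24 h. ELISA for E-selectin. Bidirectional fit vs DMSO.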

[8] = read-out: Monokine induced gamma interferon (MIG), CXCL9 (gene 4283); test: BSK_SAg_MIG: BioMAP Diversity Plus: SAg Assay for Monokine induced gamma interferon (MIG) Biomarker Activity (AID 2283092); conditions: primary human HUVEC with PBMC; actives raise or lower the signal
How it was run: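 ELISA readout of MIG/CXCL9; primary human umbilical vein endothelial cells co-cultured with peripheral blood mononuclear cells; 24 h post-dose; gain/loss fit vs DMSO baseline.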

[9] = read-out: Interleukin-8 (IL8), CXCL8 (gene 3576); test: BSK_SAg_IL8: BioMAP Diversity Plus: SAg Assay for Interleukin-8 (IL8) Biomarker Activity (AID 2283094); conditions: primary human HUVEC with PBMC; actives raise or lower the signal
How it was run: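 In this co-culture of human umbilical vein endothelium with peripheral blood mononuclear cells, IL-8 is assayed by ELISA at 24 h. DMSO serves as baseline for bidirectional curve fitting.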

[10] = BSK_SAg_Proliferation: Cell Proliferation Assessment in the BioMAP Diversity Plus: SAg Assay (AID 2283095); conditions: primary human HUVEC with PBMC;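 also: relative cell number as total protein by SRB absorbance in sub-confluent culture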
How it was run: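 Readout is SRB-stained protein (560 nm) in a primary human HUVEC and PBMC co-culture; sub-confluent cultures are read at 96 h. Activity is fitted bidirectionally using DMSO as baseline.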

[11] = BSK_SAg_PBMCCytotoxicity: PBMC Cytotoxicity Assessment in the BioMAP Diversity Plus: SAg Assay (AID 2283093); conditions: primary human HUVEC with PBMC;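 also: PBMC viability measured as Alamar Blue reduction fluorescence at 546/580 nm; fitted both ways against DMSO so a hit may be loss or gain of signal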;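 as to AC50: PBMC superantigen activated with SEB plus TSST-1 one hour after compound addition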
How it was run: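 Compound added to 75,000 PBMC/well for 1 h; SEB and TSST-1 then added at 20 ng/mL final each; 90 h incubation; Alamar Blue 6 h; read 546/580 nm ex/em. Activity fitted bidirectionally relative to DMSO baseline.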

[12] = BSK_SAg_SRB: Viability Assessment in the BioMAP Diversity Plus: SAg Assay (AID 2283096); conditions: primary human HUVEC with PBMC;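 also: cells read one day after compound addition; hits may be either gain or loss of signal compared with DMSO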
How it was run: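 Total protein by sulforhodamine B staining, 24 h after dosing, in HUVEC–PBMC co-culture; DMSO-referenced bidirectional fitting.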

CD69, CD69 (gene 969) = test: BSK_SAg_CD69: BioMAP Diversity Plus: SAg Assay for CD69 Biomarker Activity (AID 2283089); conditions: primary human HUVEC with PBMC; actives raise or lower the signal
How it was run: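 ELISA, fluorescence read-out: CD69 on human umbilical vein endothelial cell + PBMC co-culture, 24 h post-dosing. Gain or loss of signal fitted bidirectionally against DMSO baseline.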

[13] = biological target: human CYP19A1, CYP19A1 (gene 1588) (UniProt P11511); test: NVS_ADME_hCYP19A1: NovaScreen (NVS) CYP450-related Enzyme Activity (ADME) Assay for human CYP19A1 (AID 2283098; active = hit-call score of the fitted dose curve at least 0.9, where 1 is the maximum)
Sequence of human CYP19A1, CYP19A1 (gene 1588) (P11511 whole entry, looked up): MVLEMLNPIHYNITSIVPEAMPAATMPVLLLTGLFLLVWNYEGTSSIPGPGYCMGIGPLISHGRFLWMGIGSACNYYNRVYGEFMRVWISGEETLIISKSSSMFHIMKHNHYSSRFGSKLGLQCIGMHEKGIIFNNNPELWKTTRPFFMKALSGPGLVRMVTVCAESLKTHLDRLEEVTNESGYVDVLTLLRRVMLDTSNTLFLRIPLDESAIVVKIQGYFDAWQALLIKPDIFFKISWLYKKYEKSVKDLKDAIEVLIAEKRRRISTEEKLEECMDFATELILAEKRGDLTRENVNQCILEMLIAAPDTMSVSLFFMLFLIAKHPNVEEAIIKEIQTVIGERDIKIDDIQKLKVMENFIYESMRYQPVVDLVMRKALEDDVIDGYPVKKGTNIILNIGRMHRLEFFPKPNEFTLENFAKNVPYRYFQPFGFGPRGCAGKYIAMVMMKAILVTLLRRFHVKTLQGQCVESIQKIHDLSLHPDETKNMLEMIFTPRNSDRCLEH
How it was run: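 Biochem, cell-free; recombinant enzyme + specific substrate; fluorescence intensity at 0.5 h post-dose; 10 uM duplicate primary, conc. series for actives; acetonitrile = negative control/baseline; positive and negative controls on every plate.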

[14] = biological target: human CYP2A6, CYP2A6 (gene 1548) (UniProt P11509); test: NVS_ADME_hCYP2A6: NovaScreen (NVS) CYP450-related Enzyme Activity (ADME) Assay for human CYP2A6 (AID 2283099; active = hit-call score of the fitted dose curve at least 0.9, where 1 is the maximum)
Sequence of human CYP2A6, CYP2A6 (gene 1548) (P11509 whole entry, looked up): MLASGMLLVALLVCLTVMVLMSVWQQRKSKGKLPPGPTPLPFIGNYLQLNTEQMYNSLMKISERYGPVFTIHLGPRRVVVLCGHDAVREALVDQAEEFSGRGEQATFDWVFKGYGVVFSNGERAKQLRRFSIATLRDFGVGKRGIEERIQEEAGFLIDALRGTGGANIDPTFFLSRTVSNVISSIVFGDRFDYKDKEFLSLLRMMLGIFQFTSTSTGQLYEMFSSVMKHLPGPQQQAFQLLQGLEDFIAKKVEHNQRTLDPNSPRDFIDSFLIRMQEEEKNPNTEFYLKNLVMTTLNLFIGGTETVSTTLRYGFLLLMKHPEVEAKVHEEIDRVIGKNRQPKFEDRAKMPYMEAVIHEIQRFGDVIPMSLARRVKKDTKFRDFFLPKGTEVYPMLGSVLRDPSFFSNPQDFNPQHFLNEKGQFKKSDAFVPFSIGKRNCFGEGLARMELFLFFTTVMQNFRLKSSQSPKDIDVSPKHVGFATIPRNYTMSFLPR
How it was run: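 Fluorescent substrate turnover by recombinant CYP2A6 (insect cell source), 0.5 h read. Screen: 10 uM, duplicate; threshold hits (e.g. 30% inhibition) → singleton concentration-response, top 20 uM. Positive and negative controls on every plate.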

[15] = biological target: human CYP2B6, CYP2B6 (gene 1555) (UniProt P20813); test: NVS_ADME_hCYP2B6: NovaScreen (NVS) CYP450-related Enzyme Activity (ADME) Assay for human CYP2B6 (AID 2283101; active = hit-call score of the fitted dose curve at least 0.9, where 1 is the maximum)
Sequence of human CYP2B6, CYP2B6 (gene 1555) (P20813 whole entry, looked up): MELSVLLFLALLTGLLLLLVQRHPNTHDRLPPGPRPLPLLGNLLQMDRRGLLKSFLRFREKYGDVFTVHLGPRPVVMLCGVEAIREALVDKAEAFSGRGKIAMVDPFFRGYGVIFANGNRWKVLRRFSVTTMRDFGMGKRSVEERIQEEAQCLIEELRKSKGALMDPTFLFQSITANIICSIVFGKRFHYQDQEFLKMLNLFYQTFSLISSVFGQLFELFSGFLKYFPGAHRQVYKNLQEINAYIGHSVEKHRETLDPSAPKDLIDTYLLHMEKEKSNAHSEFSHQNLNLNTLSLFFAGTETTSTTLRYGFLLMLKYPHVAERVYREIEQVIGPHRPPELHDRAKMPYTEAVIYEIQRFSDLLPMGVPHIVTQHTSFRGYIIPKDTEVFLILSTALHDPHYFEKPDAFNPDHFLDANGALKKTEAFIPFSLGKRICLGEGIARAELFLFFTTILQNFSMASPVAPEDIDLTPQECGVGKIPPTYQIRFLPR
How it was run: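 Fluorescence-based enzyme activity of recombinant human CYP2B6, measured 1 h post-dose against acetonitrile vehicle baseline. Screened at a single concentration of 10 uM in duplicate before concentration-response follow-up.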

[16] = biological target: human CYP1A2, CYP1A2 (gene 1544) (UniProt P05177); test: NVS_ADME_hCYP1A2: NovaScreen (NVS) CYP450-related Enzyme Activity (ADME) Assay for human CYP1A2 (AID 2283102; active = hit-call score of the fitted dose curve at least 0.9, where 1 is the maximum)
Sequence of human CYP1A2, CYP1A2 (gene 1544) (P05177 whole entry, looked up): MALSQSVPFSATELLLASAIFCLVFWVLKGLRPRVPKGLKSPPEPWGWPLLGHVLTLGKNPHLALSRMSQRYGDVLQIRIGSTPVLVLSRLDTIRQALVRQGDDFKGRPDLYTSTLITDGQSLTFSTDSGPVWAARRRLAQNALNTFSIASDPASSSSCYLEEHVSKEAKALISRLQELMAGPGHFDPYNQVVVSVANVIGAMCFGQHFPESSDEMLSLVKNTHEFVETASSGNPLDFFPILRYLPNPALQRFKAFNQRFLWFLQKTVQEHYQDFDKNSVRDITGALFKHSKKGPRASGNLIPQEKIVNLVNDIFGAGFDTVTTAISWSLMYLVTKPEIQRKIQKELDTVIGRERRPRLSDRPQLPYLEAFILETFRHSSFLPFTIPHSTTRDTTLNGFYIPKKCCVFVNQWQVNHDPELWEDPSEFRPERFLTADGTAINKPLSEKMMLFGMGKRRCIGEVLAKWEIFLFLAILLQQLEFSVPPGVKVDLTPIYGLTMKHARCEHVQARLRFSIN
How it was run: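 rec. hCYP1A2 (insect cells), cell-free; fluorogenic substrate; 0.5 h; FI read. Baseline = acetonitrile; signal loss = inhibition. 10 uM duplicate primary → conc. series for actives.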

Measured: AC50

Sequence of Tumor necrosis factor (Homo sapiens) (P01375 whole entry, looked up): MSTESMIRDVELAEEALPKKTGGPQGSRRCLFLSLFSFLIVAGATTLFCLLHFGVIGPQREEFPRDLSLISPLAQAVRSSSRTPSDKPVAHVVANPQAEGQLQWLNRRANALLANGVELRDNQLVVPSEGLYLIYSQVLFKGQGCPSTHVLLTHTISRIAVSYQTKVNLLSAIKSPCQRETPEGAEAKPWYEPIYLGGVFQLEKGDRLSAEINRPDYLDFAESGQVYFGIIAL
Sequence of E-selectin (Homo sapiens) (P16581 whole entry, looked up): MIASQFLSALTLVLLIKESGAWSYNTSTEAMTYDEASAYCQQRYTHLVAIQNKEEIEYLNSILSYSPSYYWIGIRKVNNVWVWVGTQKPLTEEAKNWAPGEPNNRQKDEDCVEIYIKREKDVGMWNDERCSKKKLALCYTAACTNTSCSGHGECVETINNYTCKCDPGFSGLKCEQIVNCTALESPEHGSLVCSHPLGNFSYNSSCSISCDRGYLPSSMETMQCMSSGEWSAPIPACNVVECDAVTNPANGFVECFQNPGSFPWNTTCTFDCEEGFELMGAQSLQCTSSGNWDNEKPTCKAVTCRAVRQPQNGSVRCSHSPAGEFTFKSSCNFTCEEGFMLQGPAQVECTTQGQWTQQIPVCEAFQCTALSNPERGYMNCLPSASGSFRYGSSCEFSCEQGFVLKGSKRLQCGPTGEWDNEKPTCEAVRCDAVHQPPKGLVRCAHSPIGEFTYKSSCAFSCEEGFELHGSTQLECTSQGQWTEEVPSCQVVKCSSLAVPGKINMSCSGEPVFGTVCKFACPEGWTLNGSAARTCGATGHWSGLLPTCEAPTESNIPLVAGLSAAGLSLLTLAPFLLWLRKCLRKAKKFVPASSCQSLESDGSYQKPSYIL

Oc1ccccc1O
inactive: [3] | [4] | CD38, CD38 (gene 952) | [6] | [7] | [8] | [9]
active: [1] 14.4 µM | [2] 3.92 µM | [5] 2.79 µM | CD40, CD40 (gene 958) 4.21 µM | [10] 24.5 µM

Cc1cn([C@H]2C=C[C@@H](CO)O2)c(=O)[nH]c1=O
not listed: [6] | CD69, CD69 (gene 969) | [13] | [14] | [15] | [16]
inactive: all other assays above

CC(C)OC(=O)C(C)(C)Oc1ccc(C(=O)c2ccc(Cl)cc2)cc1
active: [2] 27.3 µM | [5] 32.2 µM | CD38, CD38 (gene 952) 16.1 µM | [6] 20 µM | [7] 33.5 µM | [9] 29.1 µM | [10] 29.5 µM
inactive: [1] | [3] | [4] | [8]

CCCC[C@H]1CN(CC2CCOCC2)C(=O)OC12CCN(C1(C)CCN(C(=O)c3c(C)ncnc3C)CC1)CC2
not listed: CD38, CD38 (gene 952) | [12] | [13] | [14] | [15] | [16]
inactive: all other assays above

O=C1O[C@H]([C@H](O)CO)C(O)=C1O
active: [10] 12 µM
not listed: CD38, CD38 (gene 952) | [11] | CD69, CD69 (gene 969) | [13] | [14] | [15] | [16]
inactive: all other assays above

Cc1cc(SC2=C(O)C[C@@](CCc3ccc(N)cc3)(C(C)C)OC2=O)c(C(C)(C)C)cc1CO
active: [4] 20 µM
not listed: [5] | [11] | [14] | [15] | [16]
inactive: all other assays above

S=c1[nH]c2ccccc2s1
active: [1] 12.9 µM | [3] 2.23 µM | [14] 4.85 µM | [15] 1.28 µM
not listed: CD38, CD38 (gene 952) | CD40, CD40 (gene 958) | [13]
inactive: all other assays above

Cc1c(C)c2c(c(C)c1O)CCC(C)(COc1ccc(CC3SC(=O)NC3=O)cc1)O2 (stereo not given)
active: [1] 32.5 µM | [2] 31.6 µM | [3] 34.8 µM | [4] 31.6 µM | [5] 30.5 µM | CD40, CD40 (gene 958) 14.9 µM | [6] 32.6 µM | [7] 31.9 µM | [8] 31.6 µM | [11] 20 µM | [9] 32.8 µM | [10] 14.1 µM

CC(=O)O[C@]1(C(C)=O)CC[C@H]2[C@@H]3C=C(Cl)C4=CC(=O)[C@@H]5C[C@@H]5[C@]4(C)[C@H]3CC[C@@]21C
active: CD40, CD40 (gene 958) 30.1 µM | [12] 31.2 µM
not listed: CD38, CD38 (gene 952) | [11] | CD69, CD69 (gene 969) | [13] | [14] | [15] | [16]
inactive: all other assays above

Reference: PubChem BioAssay (EPA / NIEHS)
